Reference: PubChem BioAssay AID1159580 (chemical genetic matrix, 2015)
The campaign covered roughly 5,500 compounds. About 2,000 (36%) were called active. Inconclusive results (about 18%) are left out. Rule as the data show it: active = normalized growth mostly below about 0.91 (no sharp cut-off); inconclusive = no clear call, values can overlap the other calls; inactive = mostly above about 0.92. The list shows a part of the results.

Assay: chemical genetic growth profiling, strain panel (AID 1159580);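 also: tested at 20 µM; growth read once vehicle control cultures reached saturation at 30 °C; 1 = growth at the plate median or of vehicle wells; lower values mean less growth of the strain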
Conditions: growth OD
[1] = S. cerevisiae deletion strains, locus YHR030C, strain SLT2, hits give low values
[2] = S. cerevisiae deletion strains, locus YJL095W, strain BCK1, hits give low values

Measured: normalized growth

C=Cc1c(C)c2cc3nc(c4c5[nH]c(cc6nc(cc1[nH]2)C(C)=C6CC)c(C)c5C(=O)[C@@H]4C(=O)OC)[C@@H](CCC(=O)OC/C=C(\C)CCCC(C)CCCC(C)CCCC(C)C)[C@@H]3C (some centres undefined)
inactive: [1] 0.987 | S. cerevisiae deletion strains, locus YHR079C, strain IRE1, hits give low values 0.972 | [2] 0.978 | S. cerevisiae deletion strains, locus YJR066W, strain TOR1, hits give low values 0.934 | S. cerevisiae deletion strains, locus YLR113W, strain HOG1, hits give low values 0.957 | S. cerevisiae deletion strains, locus YNL183C, strain NPR1, hits give low values 0.935 | S. cerevisiae deletion strains, locus YOR231W, strain MKK1, hits give low values 0.954 | S. cerevisiae deletion strains, locus YPL256C, strain CLN2, hits give low values 0.965

CCC(C)C(=O)O[C@H]1[C@H](O)C2C(CN3CC(C)CCC3[C@@]2(C)O)C2C[C@]34O[C@]5(O)C(OC(=O)C(C)(O)C(C)O)CC[C@@]3(C)C5C(OC(C)=O)[C@@H](OC(C)=O)C4[C@@]21O (some centres undefined)
inactive: S. cerevisiae deletion strains, locus YAL013W, strain DEP1, hits give low values 1.01 | S. cerevisiae deletion strains, locus YBR021W, strain FUR4, hits give low values 0.996 | S. cerevisiae deletion strains, locus YBR229C, strain ROT2, hits give low values 1 | S. cerevisiae deletion strains, locus YCL029C, strain bik1, hits give low values 1 | S. cerevisiae deletion strains, locus YDL035C, strain GPR1, hits give low values 1.02 | S. cerevisiae deletion strains, locus YDL074C, strain BRE1, hits give low values 1.01 | S. cerevisiae deletion strains, locus YDL101C, strain DUN1, hits give low values 1.01 | S. cerevisiae deletion strains, locus YDL134C, strain PPH21, hits give low values 1.01 | S. cerevisiae deletion strains, locus YDL185W, strain tfp1, hits give low values 0.999 | S. cerevisiae deletion strains, locus YDL192W, strain arf1, hits give low values 1 | S. cerevisiae deletion strains, locus YDR101C, strain arx1, hits give low values 0.986 | S. cerevisiae deletion strains, locus YDR150W, strain NUM1, hits give low values 1.01 | S. cerevisiae deletion strains, locus YDR162C, strain NBP2, hits give low values 1.01 | S. cerevisiae deletion strains, locus YDR318W, strain mcm21, hits give low values 0.998 | S. cerevisiae deletion strains, locus YDR388W, hits give low values 1 | S. cerevisiae deletion strains, locus YDR502C, strain sam2, hits give low values 0.996 | S. cerevisiae deletion strains, locus YEL061C, strain CIN8, hits give low values 1.01 | S. cerevisiae deletion strains, locus YER110C, hits give low values 0.994 | S. cerevisiae deletion strains, locus YER155C, strain BEM2, hits give low values 1 | S. cerevisiae deletion strains, locus YER167W, strain BCK2, hits give low values 1.07 | S. cerevisiae deletion strains, locus YGL078C, strain dbp3, hits give low values 1 | S. cerevisiae deletion strains, locus YGL086W, strain mad1, hits give low values 1 | S. cerevisiae deletion strains, locus YGL248W, strain PDE1, hits give low values 1.01 | S. cerevisiae deletion strains, locus YGR078C, strain PAC10, hits give low values 1.01 | S. cerevisiae deletion strains, locus YGR135W, strain pre9, hits give low values 0.997 | S. cerevisiae deletion strains, locus YGR229C, strain SMI1, hits give low values 1.03 | S. cerevisiae deletion strains, locus YGR252W, strain gcn5, hits give low values 1.01 | [1] 1 | S. cerevisiae deletion strains, locus YHR079C, strain IRE1 (second series), hits give low values 0.998 | S. cerevisiae deletion strains, locus YHR094C, strain hxt1, hits give low values 1 | S. cerevisiae deletion strains, locus YHR129C, strain ARP1, hits give low values 1 | S. cerevisiae deletion strains, locus YHR200W, strain rpn10, hits give low values 1 | S. cerevisiae deletion strains, locus YIL066C, strain RNR3, hits give low values 1.01 | S. cerevisiae deletion strains, locus YIL073C, strain SPO22, hits give low values 1.02 | S. cerevisiae deletion strains, locus YIL125W, strain kgd1, hits give low values 1.01 | S. cerevisiae deletion strains, locus YIR030C, strain dcg1, hits give low values 0.991 | [2] 0.994 | S. cerevisiae deletion strains, locus YJL134W, strain LCB3, hits give low values 1.01 | S. cerevisiae deletion strains, locus YJL168C, strain set2, hits give low values 1 | S. cerevisiae deletion strains, locus YJL187C, strain SWE1 (second series), hits give low values 1.01 | S. cerevisiae deletion strains, locus YJR043C, strain POL32, hits give low values 0.984 | S. cerevisiae deletion strains, locus YJR075W, strain HOC1, hits give low values 1.01 | S. cerevisiae deletion strains, locus YKL009W, strain mrt4, hits give low values 1 | S. cerevisiae deletion strains, locus YKL068W, hits give low values 1.01 | S. cerevisiae deletion strains, locus YKL085W, strain MDH1 (second series), hits give low values 1 | S. cerevisiae deletion strains, locus YKL085W, strain MDH1, hits give low values 1 | S. cerevisiae deletion strains, locus YKL190W, strain CNB1, hits give low values 1.01 | S. cerevisiae deletion strains, locus YKR001C, strain vps1, hits give low values 0.98 | S. cerevisiae deletion strains, locus YLR039C, strain RIC1, hits give low values 1 | S. cerevisiae deletion strains, locus YLR058C, strain SHM2, hits give low values 1.01 | S. cerevisiae deletion strains, locus YLR102C, strain apc9, hits give low values 1 | S. cerevisiae deletion strains, locus YLR262C, strain YPT6, hits give low values 0.996 | S. cerevisiae deletion strains, locus YLR268W, strain sec22, hits give low values 0.981 | S. cerevisiae deletion strains, locus YLR330W, strain CHS5, hits give low values 1.02 | S. cerevisiae deletion strains, locus YLR342W, strain FKS1 (second series), hits give low values 1 | S. cerevisiae deletion strains, locus YLR371W, strain rom2, hits give low values 1 | S. cerevisiae deletion strains, locus YLR418C, strain cdc73, hits give low values 1 | S. cerevisiae deletion strains, locus YML016C, strain PPZ1, hits give low values 1 | S. cerevisiae deletion strains, locus YML032C, strain rad52, hits give low values 0.991 | S. cerevisiae deletion strains, locus YML124C, strain tub3, hits give low values 0.996 | S. cerevisiae deletion strains, locus YMR078C, strain ctf18, hits give low values 1.01 | S. cerevisiae deletion strains, locus YMR223W, strain ubp8, hits give low values 0.999 | S. cerevisiae deletion strains, locus YMR263W, strain SAP30, hits give low values 1 | S. cerevisiae deletion strains, locus YMR307W, strain GAS1, hits give low values 0.987 | S. cerevisiae deletion strains, locus YNL067W, strain RPL9B, hits give low values 1 | S. cerevisiae deletion strains, locus YNL128W, strain TEP1, hits give low values 1.02 | S. cerevisiae deletion strains, locus YNL153C, strain GIM3, hits give low values 0.996 | S. cerevisiae deletion strains, locus YNL233W, strain BNI4, hits give low values 1.01 | S. cerevisiae deletion strains, locus YNL250W, strain rad50, hits give low values 0.99 | S. cerevisiae deletion strains, locus YNL271C, strain bni1, hits give low values 0.992 | S. cerevisiae deletion strains, locus YNL298W, strain CLA4, hits give low values 0.986 | S. cerevisiae deletion strains, locus YNL307C, strain MCK1, hits give low values 1.01 | S. cerevisiae deletion strains, locus YNL322C, strain KRE1, hits give low values 1.01 | S. cerevisiae deletion strains, locus YNR052C, strain pop2, hits give low values 1 | S. cerevisiae deletion strains, locus YOL006C, strain TOP1, hits give low values 1.02 | S. cerevisiae deletion strains, locus YOL012C, strain htz1 0.933 | S. cerevisiae deletion strains, locus YOL147C, strain pex11, hits give low values 0.996 | S. cerevisiae deletion strains, locus YOR061W, strain CKA2, hits give low values 1.01 | S. cerevisiae deletion strains, locus YOR069W, strain VPS5, hits give low values 1.01 | S. cerevisiae deletion strains, locus YOR136W, strain idh2, hits give low values 1 | S. cerevisiae deletion strains, locus YOR144C, strain elg1, hits give low values 0.996 | S. cerevisiae deletion strains, locus YOR184W, strain ser1, hits give low values 1.02 | S. cerevisiae deletion strains, locus YOR316C, strain cot1, hits give low values 1 | S. cerevisiae deletion strains, locus YPL055C, strain LGE1, hits give low values 1.03 | S. cerevisiae deletion strains, locus YPL241C, strain CIN2, hits give low values 1.01 | S. cerevisiae deletion strains, locus YPR119W, strain clb2, hits give low values 1 | S. cerevisiae deletion strains, locus YPR141C, strain kar3, hits give low values 0.996 | S. cerevisiae deletion strains, locus YPR163C, strain tif3, hits give low values 0.996 | S. cerevisiae deletion strains, locus YPR167C, strain met16, hits give low values 1.01 | S. cerevisiae deletion strains, strain wtn01, hits give low values 0.997 | S. cerevisiae strains, strain wild type, hits give low values 1.01
